This is one part of the list. Active and inactive are the calls of the source.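 The calls were made as follows, unless noted: active = mean inhibition across four replicates of at least 40 percent at the single tested concentration; inactive = the rest.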
Assays:
[1] = inhibitors of PAF-induced NFkB signaling in CF airway cells, dose response, cell-based, uHTS hits, panel, cytotoxicity readout (AID 624344); conditions: CF bronchial epithelial cells, PAF-induced NFkB reporter inhibition, with PAF, run 1; at 79 µM (top of the series) unless noted
[2] = as above; conditions: CF bronchial epithelial cells, PAF-induced NFkB reporter inhibition, with PAF, run 2; at 79 µM (top of the series) unless noted
[3] = HIF-2a reporter inhibitor retest, confirmation, luminescence, 786-0 RCC cells (AID 651580); conditions: HIF-2a luciferase reporter luminescence, overnight, at 18.8 µM, stronger effect = higher value
[4] = HIF-1a luciferase reporter signal reduction – MiaPaCa-2 cells, single concentration, counter-screen for HIF-2a inhibitor project, confirmation (AID 651589;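 active = mean inhibition of the reporter signal across four replicates at the single tested dose of 50% or more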); conditions: MiaPaCa-2 HIF-1a luciferase reporter, desferoxamine, overnight; at 18.8 µM; stronger effect = higher value
[5] = biological target: Tumor necrosis factor receptor superfamily member 10B (Homo sapiens) (UniProt O14763); assay: caspase-8 TRAIL sensitization, hit retest, confirmation, cell-based, NB7+caspase-8, with/without TRAIL, luminescence panel (AID 651596; in the data active = activity above about 50%); conditions: NB7 neuroblastoma + caspase-8, TRAIL sensitization, luminescence viability, with TRAIL, mean of runs, at 10 µM, stronger effect = higher value
[6] = as above; conditions: NB7 neuroblastoma + caspase-8, without TRAIL, luminescence viability, without TRAIL, mean of runs, at 10 µM
[7] = biological target: Tumor necrosis factor receptor superfamily member 10B (Homo sapiens) (UniProt O14763); assay: TRAIL sensitizers in caspase-8 expressing neuroblastoma cells, dose response, NB7 cells plus caspase-8, luminescence, panel (AID 652002); conditions: NB7 neuroblastoma +caspase-8, TRAIL sensitization, luminescence viability, NB7+Caspase-8, with TRAIL, run 1; at 12.5 µM (top of the series)
[8] = biological target: Tumor necrosis factor receptor superfamily member 10B (Homo sapiens) (UniProt O14763); assay: as above; conditions: NB7 neuroblastoma +caspase-8, TRAIL sensitization, luminescence viability, NB7+Caspase-8, with TRAIL, run 2; at 12.5 µM (top of the series)
[9] = as above; conditions: NB7 neuroblastoma +caspase-8, no TRAIL, compound-alone cytotoxicity counter-screen, luminescence viability, NB7+Caspase-8, run 1; at 12.5 µM (top of the series) unless noted
[10] = as above; conditions: NB7 neuroblastoma +caspase-8, no TRAIL, compound-alone cytotoxicity counter-screen, luminescence viability, NB7+Caspase-8, run 2; at 12.5 µM (top of the series) unless noted

Sequence of Tumor necrosis factor receptor superfamily member 10B (Homo sapiens) (O14763 whole entry, looked up): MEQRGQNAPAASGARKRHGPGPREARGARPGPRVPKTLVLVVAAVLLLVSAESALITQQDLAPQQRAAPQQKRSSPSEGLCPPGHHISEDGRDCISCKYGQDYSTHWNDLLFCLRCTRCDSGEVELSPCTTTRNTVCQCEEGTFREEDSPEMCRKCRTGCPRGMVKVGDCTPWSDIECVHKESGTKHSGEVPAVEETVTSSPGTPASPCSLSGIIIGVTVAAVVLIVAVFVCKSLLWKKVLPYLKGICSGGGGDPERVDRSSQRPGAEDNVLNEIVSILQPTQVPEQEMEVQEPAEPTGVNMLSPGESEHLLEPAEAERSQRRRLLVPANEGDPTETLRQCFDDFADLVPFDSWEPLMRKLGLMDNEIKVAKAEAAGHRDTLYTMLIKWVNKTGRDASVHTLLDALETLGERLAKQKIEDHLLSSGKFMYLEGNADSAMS

Cc1ccc(CSc2nccc(-c3c(C)nc4ccccn34)n2)cc1
inhibition [1]: 101% | inhibition [2]: 102%

COc1ccccc1[C@]1(C)ON(c2ccccc2C(F)(F)F)C1=O
inhibition [1]: 105% | inhibition [2]: 109%

NC(=O)c1cc2ccc(O)cc2oc1=Nc1ccccc1
inhibition [1]: 92.3% | inhibition [2]: 95.2%

COc1cc(/C=C2\SC(=O)N(CCNC(=O)c3sc4cc(F)ccc4c3Cl)C2=O)cc(OC)c1OC
inhibition [1]: 27.5% | inhibition [2]: 30.8%

Cc1cccc(C(=O)N2[C@@H](C(C)C)COc3cc(Br)ccc3S2(=O)=O)c1
inhibition [1]: 102% | inhibition [2]: 93.6%

CC1=C(C(=O)OCc2ccc3c(c2)OCO3)C(c2ccc(O)c([N+](=O)[O-])c2)NC(=O)N1 (stereo not given)
inhibition [1]: 94.5% | inhibition [2]: 89%

Cc1ccc2c(c1)C(=O)C(=O)N2Cc1ccc(Br)cc1
inhibition [1]: 106% | inhibition [2]: 113%

CC(C)(C)c1cc(C(=O)N/N=C/c2ccc([N+](=O)[O-])s2)n[nH]1
inhibition [3]: 74.6% (active) | inhibition [4]: 98.4% (active)

Cc1c(CCC(=O)O)c(=O)oc2cc3occ(-c4ccccc4)c3cc12
inhibition [3]: 68.1% (active) | inhibition [4]: 50.7% (active)

COc1cc(NC(=O)Cn2ncc(Cl)c(Cl)c2=O)c(C)cc1[N+](=O)[O-]
inhibition [1]: 97.1% | inhibition [2]: 91.1% | activity [5]: 99.2% | activity [6]: 99.3%

CCCc1[nH]nc2c1C(C1CC=CCC1)C(C#N)=C(N)O2 (stereo not given)
inhibition [3]: 8.58% (inactive) | inhibition [4]: 39.6% (inactive)

CCOC(=O)C1=C(CC)Nc2ccccc2N=C1NC(=O)Nc1ccc(Cl)c(Cl)c1
inhibition [1]: 113% | inhibition [2]: 103% | activity [5]: 63.9% | activity [6]: 64.3%

COc1cccc2c(C)c(C(=O)O)[nH]c12
inhibition [3]: 35.5% (inactive) | inhibition [4]: 37.3% (inactive)

Clc1ccc(Cn2ncc3c(N4CCN(c5ccccc5)CC4)ncnc32)cc1
inhibition [1]: 109% | inhibition [2]: 94.9% | activity [5]: 69.5% | activity [6]: 66.8%

COc1ccc2[nH]cc(C(=O)CCl)c2c1
inhibition [1]: 96.8% | inhibition [2]: 99.6% | activity [5]: 99.1% | activity [6]: 99.2%

Cc1ccccc1C(CC(=O)c1cccs1)C(C#N)C#N (stereo not given)
inhibition [3]: 28.4% (inactive) | inhibition [4]: 100% (active)

CCOc1ccccc1NC(=O)c1nc(S(=O)(=O)Cc2ccccc2)ncc1Cl
inhibition [1]: 78% | inhibition [2]: 83.5% | activity [5]: 79.4% | activity [6]: 99.5%

CC[C@@H]1Cc2cc(O)ccc2C2=C1c1ccc(O)cc1C[C@H]2CC
inhibition [3]: 54.5% (active) | inhibition [4]: 104% (active)

CCOc1cc(/C=C(/C#N)c2ccc(Cl)cc2)cc(Cl)c1OCC(=O)O
inhibition [3]: 98.1% (active) | inhibition [4]: 91.2% (active)

CCN1CCC(O)(/C=C/c2ccc(C)cc2)C(C(=O)/C=C/c2ccc(C)cc2)C1 (stereo not given)
inhibition [3]: 5.88% (inactive) | inhibition [4]: 105% (active)

COc1ccc(C(=O)/C=C/c2ccc(-c3ccccc3)cc2)cc1CSCC(=O)O
inhibition [3]: -10.7% (inactive) | inhibition [4]: 62.4% (active)

O=C(NCCC1=CCCCC1)c1coc(=O)c(Br)c1
inhibition [1]: 79.7% | inhibition [2]: 74.3% | activity [5]: 76.4% | activity [6]: 22.7%

Cc1cccc(N(Cc2cc(=O)[nH]c3ccccc23)C(=O)CCl)c1
inhibition [1]: 95.1% | inhibition [2]: 90.7% | activity [5]: 98.3% | activity [6]: 98.5%

CCOC(=O)c1sc(NC(=O)c2cccc(S(=O)(=O)N3CCc4ccccc43)c2)c(C#N)c1C
inhibition [1]: 79.6% | inhibition [2]: 80.5% | activity [5]: 53.4% | activity [6]: 41.3% | activity, % sensitization [7]: 29.7% | activity, % sensitization [8]: -18% | activity, % sensitization [9]: 1.22% | activity, % sensitization [10]: -10%

O=Nc1ccc(NO)c2ccccc12
inhibition [1]: 77.1% [at 39.5 µM] | inhibition [2]: 48.9% | activity [5]: 79.8% | activity [6]: 47.2% | activity, % sensitization [7]: 19% | activity, % sensitization [8]: 40.7% | activity, % sensitization [9]: 39.7% | activity, % sensitization [10]: 31.2%

OCCN1CCN(C(=S)c2ccc(-c3ccccc3)cc2)CC1
inhibition [3]: 93% (active) | inhibition [4]: 69.1% (active)

CCCSC(=S)NC1CCS(=O)(=O)C1 (stereo not given)
inhibition [3]: 14.6% (inactive) | inhibition [4]: 68.5% (active)

NC(N)=Nc1nc(-c2ccccc2)c2cc(Cl)ccc2n1
inhibition [3]: 17.8% (inactive) | inhibition [4]: 107% (active)

Cc1nnnn1/C(=C\c1ccccc1)C(=O)OCC(=O)N1CC2(C)CC1CC(C)(C)C2 (stereo not given)
inhibition [3]: 62% (active) | inhibition [4]: 67.3% (active)

COC(=O)c1c(NC(=O)CCCC(=O)O)sc2c1CCCCC2
inhibition [3]: 41.2% (active) | inhibition [4]: 27.3% (inactive)

COc1ccc(N(Cc2cc(=O)[nH]c3ccccc23)C(=O)CCl)cc1
inhibition [1]: 92.3% | inhibition [2]: 88.4% | activity [5]: 99.3% | activity [6]: 99.5%

Cc1ccc(-c2noc(CNC(=O)c3ccoc3C)n2)cc1
inhibition [3]: 0.91% (inactive) | inhibition [4]: -16.7% (inactive)

Cc1cccc(C(=O)Nc2ccc(CC(=O)O)cc2)c1
inhibition [3]: 53% (active) | inhibition [4]: 44.8% (inactive)

O=C(COC(=O)c1ccccc1C(=O)c1ccc(Cl)c([N+](=O)[O-])c1)NC1CCCCCC1
inhibition [1]: 110% | inhibition [2]: 99.7% | activity [5]: 98.1% | activity [6]: 97.2%

Cc1cc(-c2n[nH]c(=S)n2/N=C/C(Br)=C/c2ccccc2)n[nH]1
inhibition [3]: 22.8% (inactive) | inhibition [4]: 105% (active)

Source: PubChem BioAssay
